Measured values as given in PubChem BioAssay AID1159580 (chemical genetic matrix, 2015).
The whole screen tested about 5,500 compounds, of which about 2,000 (36%) were called active. Not shown: some 18% with an inconclusive outcome. Rule as the data show it: active = normalized growth mostly below about 0.91 (no sharp cut-off); inconclusive = no clear call, values can overlap the other calls; inactive = mostly above about 0.92. Some of the results follow.

Test: chemical genetic growth profiling, strain panel (AID 1159580);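 also: tested at 20 µM; growth read once vehicle control cultures reached saturation at 30 °C; 1 = growth at the plate median or of vehicle wells; lower values mean less growth of the strain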
Conditions: growth OD

Measured: normalized growth

COc1ccc2c(c1)OC1(O)COc3cc(OC)c(OC)cc3C1=C2 (stereo unspecified)
inactive: S. cerevisiae deletion strains, locus YNL071W, strain lat1, hits give low values 0.945 | S. cerevisiae deletion strains, locus YNL128W, strain TEP1, hits give low values 1.02 | S. cerevisiae deletion strains, locus YNL153C, strain GIM3, hits give low values 1.03 | S. cerevisiae deletion strains, locus YNL183C, strain NPR1, hits give low values 0.892 | S. cerevisiae deletion strains, locus YNL209W, strain ssb2, hits give low values 0.993 | S. cerevisiae deletion strains, locus YNL233W, strain BNI4, hits give low values 0.971 | S. cerevisiae deletion strains, locus YNL248C, strain rpa49, hits give low values 0.996 | S. cerevisiae deletion strains, locus YNL250W, strain rad50, hits give low values 0.998 | S. cerevisiae deletion strains, locus YNL271C, strain bni1, hits give low values 0.98 | S. cerevisiae deletion strains, locus YNL298W, strain CLA4, hits give low values 0.98 | S. cerevisiae deletion strains, locus YNL322C, strain KRE1 (second series), hits give low values 0.991 | S. cerevisiae deletion strains, locus YNL322C, strain KRE1, hits give low values 1 | S. cerevisiae deletion strains, locus YNR049C, strain mso1, hits give low values 0.992 | S. cerevisiae deletion strains, locus YNR052C, strain pop2, hits give low values 0.98 | S. cerevisiae deletion strains, locus YOL006C, strain TOP1, hits give low values 0.945 | S. cerevisiae deletion strains, locus YOL012C, strain htz1 0.969 | S. cerevisiae deletion strains, locus YOL147C, strain pex11, hits give low values 0.986 | S. cerevisiae deletion strains, locus YOR001W, strain rrp6, hits give low values 0.915 | S. cerevisiae deletion strains, locus YOR061W, strain CKA2, hits give low values 1.01 | S. cerevisiae deletion strains, locus YOR069W, strain VPS5, hits give low values 1.01 | S. cerevisiae deletion strains, locus YOR070C, strain gyp1, hits give low values 0.985 | S. cerevisiae deletion strains, locus YOR080W, strain dia2, hits give low values 0.97 | S. cerevisiae deletion strains, locus YOR083W, strain WHI5, hits give low values 0.982 | S. cerevisiae deletion strains, locus YOR106W, strain vam3, hits give low values 0.995 | S. cerevisiae deletion strains, locus YOR136W, strain idh2, hits give low values 0.975 | S. cerevisiae deletion strains, locus YOR144C, strain elg1, hits give low values 0.987 | S. cerevisiae deletion strains, locus YOR184W, strain ser1, hits give low values 0.899 | S. cerevisiae deletion strains, locus YOR231W, strain MKK1, hits give low values 0.92 | S. cerevisiae deletion strains, locus YOR265W, strain rbl2, hits give low values 0.982 | S. cerevisiae deletion strains, locus YOR270C, strain vph1, hits give low values 0.904 | S. cerevisiae deletion strains, locus YOR290C, strain snf2, hits give low values 0.998 | S. cerevisiae deletion strains, locus YOR316C, strain cot1, hits give low values 0.996 | S. cerevisiae deletion strains, locus YPL051W, strain arl3, hits give low values 0.949 | S. cerevisiae deletion strains, locus YPL055C, strain LGE1, hits give low values 1.02 | S. cerevisiae deletion strains, locus YPL078C, strain atp4, hits give low values 0.999 | S. cerevisiae deletion strains, locus YPL106C, strain sse1, hits give low values 0.991 | S. cerevisiae deletion strains, locus YPL240C, strain hsp82, hits give low values 0.988 | S. cerevisiae deletion strains, locus YPL241C, strain CIN2, hits give low values 1 | S. cerevisiae deletion strains, locus YPL256C, strain CLN2, hits give low values 0.902 | S. cerevisiae deletion strains, locus YPR119W, strain clb2, hits give low values 0.983 | S. cerevisiae deletion strains, locus YPR141C, strain kar3, hits give low values 0.994 | S. cerevisiae deletion strains, locus YPR163C, strain tif3, hits give low values 0.983 | S. cerevisiae deletion strains, locus YPR167C, strain met16, hits give low values 0.984 | S. cerevisiae deletion strains, strain wtn01, hits give low values 0.981 | S. cerevisiae strains, strain wild type, hits give low values 0.987
active: S. cerevisiae deletion strains, locus YNL307C, strain MCK1, hits give low values 0.848
